# Assay results published in publication PMC7862700, “An all-to-all approach to the identification of sequence-specific readers for epigenetic DNA modifications on cytosine”.
# Legend:
# Experiment in all cases: DAPPL (digital affinity profiling via proximity ligation, sequencing); 10 mM Tris-HCl pH 7.5, 50 mM NaCl, 1 mM DTT, 4% glycerol, room temperature, 30 min; GST-TFs on glutathione beads, 16-mer random dsDNA library, 0.1% formaldehyde crosslink after washing; high values mean tight binding
# [1] = biological target: T1, FEV (Homo sapiens, UniProt Q99581 1-238); conditions: protein: recombinant; tags: N-terminal GST; dsDNA, one strand shown
# T1 sequence: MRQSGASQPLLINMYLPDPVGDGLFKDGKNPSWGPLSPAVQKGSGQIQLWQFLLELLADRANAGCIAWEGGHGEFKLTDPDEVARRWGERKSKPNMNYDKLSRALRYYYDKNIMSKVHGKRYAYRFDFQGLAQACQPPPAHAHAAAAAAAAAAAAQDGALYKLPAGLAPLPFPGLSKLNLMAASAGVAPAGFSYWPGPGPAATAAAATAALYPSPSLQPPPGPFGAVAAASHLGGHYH
# How it was run: (§1)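 Pools of DNA-barcoded human transcription factors, expressed in yeast as GST fusions on glutathione beads and combined with a tag-only sample, were incubated with 200 nmole of a 16-mer random double-stranded DNA library. Incubation took 30 min at room temperature in Tris/NaCl/DTT/glycerol buffer and was followed by washing, 0.1% formaldehyde crosslinking, proximity ligation (BsaI/T4 ligase, 1 h, 37 °C), PCR amplification and sequencing on an Illumina NextSeq500. Binding signal is the ratio of a hexamer's read frequency for a factor to its frequency for the tag-only sample.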
# [2] = biological target: ETV5 (Homo sapiens, UniProt P41161 1-510); conditions: protein: recombinant; tags: N-terminal GST; dsDNA, one strand shown
# How it was run: as §1
# [3] = biological target: HSF1 (Homo sapiens, UniProt Q00613 1-529); conditions: protein: recombinant; tags: N-terminal GST; chain copies: 3; dsDNA, one strand shown
# How it was run: as §1
# [4] = biological target: T2, SPIC (Homo sapiens, UniProt Q8N5J4 1-248); conditions: protein: recombinant; tags: N-terminal GST; dsDNA, one strand shown
# T2 sequence: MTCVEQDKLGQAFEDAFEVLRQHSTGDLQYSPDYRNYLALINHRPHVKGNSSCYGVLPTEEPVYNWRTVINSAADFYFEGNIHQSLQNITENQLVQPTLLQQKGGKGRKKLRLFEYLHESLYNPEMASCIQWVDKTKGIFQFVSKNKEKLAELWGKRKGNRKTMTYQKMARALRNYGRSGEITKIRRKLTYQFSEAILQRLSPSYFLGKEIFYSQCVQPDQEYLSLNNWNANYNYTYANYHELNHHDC
# How it was run: as §1
# [5] = biological target: ELF4 (Homo sapiens, UniProt Q99607 1-663); conditions: protein: recombinant; tags: N-terminal GST; dsDNA, one strand shown
# How it was run: as §1
# [6] = biological target: T3, ELK4 (Homo sapiens, UniProt P28324-2 1-405); conditions: protein: recombinant; tags: N-terminal GST; dsDNA, one strand shown
# T3 sequence: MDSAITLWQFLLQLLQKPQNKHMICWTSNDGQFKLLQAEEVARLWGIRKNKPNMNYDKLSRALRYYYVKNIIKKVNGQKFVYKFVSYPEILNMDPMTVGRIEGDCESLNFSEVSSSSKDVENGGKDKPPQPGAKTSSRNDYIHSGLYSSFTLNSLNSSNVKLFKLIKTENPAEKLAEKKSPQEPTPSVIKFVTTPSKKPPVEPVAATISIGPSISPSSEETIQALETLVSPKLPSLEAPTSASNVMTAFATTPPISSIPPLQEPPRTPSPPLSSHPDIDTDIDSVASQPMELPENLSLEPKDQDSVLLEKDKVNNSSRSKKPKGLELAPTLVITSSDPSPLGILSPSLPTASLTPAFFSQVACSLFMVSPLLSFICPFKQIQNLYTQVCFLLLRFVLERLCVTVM
# How it was run: as §1
# [7] = biological target: T4, ETV2 (Homo sapiens, UniProt O00321 1-342); conditions: protein: recombinant; tags: N-terminal GST; dsDNA, one strand shown
# T4 sequence: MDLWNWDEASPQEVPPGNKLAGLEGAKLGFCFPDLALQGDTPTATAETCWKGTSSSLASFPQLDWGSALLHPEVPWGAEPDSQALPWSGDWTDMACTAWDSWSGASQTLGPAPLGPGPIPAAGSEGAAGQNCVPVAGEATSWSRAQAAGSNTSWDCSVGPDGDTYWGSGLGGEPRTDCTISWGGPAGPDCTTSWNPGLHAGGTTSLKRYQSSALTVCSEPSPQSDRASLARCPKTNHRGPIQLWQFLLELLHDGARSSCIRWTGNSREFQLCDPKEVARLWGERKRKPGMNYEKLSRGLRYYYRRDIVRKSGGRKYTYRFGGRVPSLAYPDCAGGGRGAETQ
# How it was run: as §1
# [8] = biological target: T5, ELF3 (Homo sapiens, UniProt P78545 1-371); conditions: protein: recombinant; tags: N-terminal GST; dsDNA, one strand shown
# T5 sequence: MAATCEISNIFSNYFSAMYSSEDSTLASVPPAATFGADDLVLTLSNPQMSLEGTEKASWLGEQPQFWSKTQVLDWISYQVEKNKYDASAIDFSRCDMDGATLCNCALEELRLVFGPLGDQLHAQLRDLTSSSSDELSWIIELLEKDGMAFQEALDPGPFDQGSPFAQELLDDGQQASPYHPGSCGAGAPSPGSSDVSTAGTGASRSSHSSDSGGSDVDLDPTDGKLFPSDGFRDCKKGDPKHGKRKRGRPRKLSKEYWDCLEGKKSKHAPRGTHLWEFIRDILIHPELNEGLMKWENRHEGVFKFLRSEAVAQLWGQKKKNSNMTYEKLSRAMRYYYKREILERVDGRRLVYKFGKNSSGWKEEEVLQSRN
# How it was run: as §1
# [9] = biological target: CRX (Homo sapiens, UniProt O43186 1-299); conditions: protein: recombinant; tags: N-terminal GST; dsDNA, one strand shown
# How it was run: as §1
# [10] = biological target: ETV1 (Homo sapiens, UniProt P50549 1-477); conditions: protein: recombinant; tags: N-terminal GST; dsDNA, one strand shown
# How it was run: as §1
# [11] = biological target: T6, ERF (Homo sapiens, UniProt P50548 1-548); conditions: protein: recombinant; tags: N-terminal GST; dsDNA, one strand shown
# T6 sequence: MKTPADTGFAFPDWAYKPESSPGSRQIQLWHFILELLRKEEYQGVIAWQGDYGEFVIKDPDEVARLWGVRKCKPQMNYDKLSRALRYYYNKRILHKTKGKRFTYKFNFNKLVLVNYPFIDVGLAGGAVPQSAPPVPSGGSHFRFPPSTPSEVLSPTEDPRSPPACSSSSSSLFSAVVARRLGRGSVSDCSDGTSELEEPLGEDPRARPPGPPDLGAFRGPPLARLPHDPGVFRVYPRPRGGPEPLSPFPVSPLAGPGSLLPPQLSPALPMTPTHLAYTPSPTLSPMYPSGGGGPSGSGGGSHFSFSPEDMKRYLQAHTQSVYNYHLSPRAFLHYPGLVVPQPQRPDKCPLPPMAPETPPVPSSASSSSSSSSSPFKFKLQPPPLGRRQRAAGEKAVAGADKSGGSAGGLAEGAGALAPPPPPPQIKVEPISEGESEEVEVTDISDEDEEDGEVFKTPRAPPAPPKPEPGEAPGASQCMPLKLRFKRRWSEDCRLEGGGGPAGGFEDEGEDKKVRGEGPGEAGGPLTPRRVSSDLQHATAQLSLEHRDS
# How it was run: as §1
# [12] = biological target: T7, ETV3L (Homo sapiens, UniProt Q6ZN32 1-361); conditions: protein: recombinant; tags: N-terminal GST; dsDNA, one strand shown
# T7 sequence: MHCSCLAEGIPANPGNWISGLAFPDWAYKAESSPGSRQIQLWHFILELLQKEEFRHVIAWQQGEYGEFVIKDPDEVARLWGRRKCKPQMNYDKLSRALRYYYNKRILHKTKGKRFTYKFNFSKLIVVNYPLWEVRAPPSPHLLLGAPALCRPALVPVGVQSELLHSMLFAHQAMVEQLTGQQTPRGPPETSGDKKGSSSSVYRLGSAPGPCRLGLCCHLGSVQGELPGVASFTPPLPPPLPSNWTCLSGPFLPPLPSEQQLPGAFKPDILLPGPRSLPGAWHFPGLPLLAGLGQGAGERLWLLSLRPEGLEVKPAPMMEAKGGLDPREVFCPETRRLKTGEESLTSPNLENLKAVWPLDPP
# How it was run: as §1
# [13] = biological target: T8, ETS2 (Homo sapiens, UniProt P15036 1-469); conditions: protein: recombinant; tags: N-terminal GST; dsDNA, one strand shown
# T8 sequence: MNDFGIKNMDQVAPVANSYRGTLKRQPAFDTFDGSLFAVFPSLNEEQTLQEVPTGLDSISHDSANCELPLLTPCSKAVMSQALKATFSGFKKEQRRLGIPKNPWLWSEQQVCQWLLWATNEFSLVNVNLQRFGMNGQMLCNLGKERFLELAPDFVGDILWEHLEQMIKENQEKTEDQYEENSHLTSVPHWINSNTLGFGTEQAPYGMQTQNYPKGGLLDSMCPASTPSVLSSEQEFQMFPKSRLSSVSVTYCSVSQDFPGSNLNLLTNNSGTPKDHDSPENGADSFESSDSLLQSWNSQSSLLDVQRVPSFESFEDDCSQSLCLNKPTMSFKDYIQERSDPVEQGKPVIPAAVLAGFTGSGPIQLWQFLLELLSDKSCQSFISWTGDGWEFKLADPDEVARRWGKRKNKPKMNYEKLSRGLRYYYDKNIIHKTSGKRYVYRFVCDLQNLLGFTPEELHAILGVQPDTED
# How it was run: as §1
# [14] = biological target: T9, SPDEF (Homo sapiens, UniProt O95238 1-335); conditions: protein: recombinant; tags: N-terminal GST; dsDNA, one strand shown
# T9 sequence: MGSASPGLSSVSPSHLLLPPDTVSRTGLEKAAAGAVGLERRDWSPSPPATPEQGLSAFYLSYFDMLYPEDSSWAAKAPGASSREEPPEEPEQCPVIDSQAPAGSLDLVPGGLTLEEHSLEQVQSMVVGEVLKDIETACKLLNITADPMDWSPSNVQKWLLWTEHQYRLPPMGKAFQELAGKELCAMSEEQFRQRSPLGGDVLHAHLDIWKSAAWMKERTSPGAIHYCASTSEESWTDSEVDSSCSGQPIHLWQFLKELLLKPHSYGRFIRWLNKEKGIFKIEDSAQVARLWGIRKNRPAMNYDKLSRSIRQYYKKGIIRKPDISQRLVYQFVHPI
# How it was run: as §1
# [15] = biological target: T10, ETV7 (Homo sapiens, UniProt Q9Y603 1-341); conditions: protein: recombinant; tags: N-terminal GST; dsDNA, one strand shown
# T10 sequence: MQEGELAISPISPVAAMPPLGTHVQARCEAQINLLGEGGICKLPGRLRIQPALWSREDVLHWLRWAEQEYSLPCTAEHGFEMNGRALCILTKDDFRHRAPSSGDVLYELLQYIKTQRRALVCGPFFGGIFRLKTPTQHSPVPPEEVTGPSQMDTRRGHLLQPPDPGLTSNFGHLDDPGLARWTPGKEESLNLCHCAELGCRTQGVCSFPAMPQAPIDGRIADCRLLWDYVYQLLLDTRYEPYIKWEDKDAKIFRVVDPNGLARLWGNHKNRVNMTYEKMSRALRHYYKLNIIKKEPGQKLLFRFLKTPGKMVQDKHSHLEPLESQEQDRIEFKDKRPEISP
# How it was run: as §1
# [16] = biological target: T11, ELF5 (Homo sapiens, UniProt Q9UKW6-2 1-255); conditions: protein: recombinant; tags: N-terminal GST; dsDNA, one strand shown
# T11 sequence: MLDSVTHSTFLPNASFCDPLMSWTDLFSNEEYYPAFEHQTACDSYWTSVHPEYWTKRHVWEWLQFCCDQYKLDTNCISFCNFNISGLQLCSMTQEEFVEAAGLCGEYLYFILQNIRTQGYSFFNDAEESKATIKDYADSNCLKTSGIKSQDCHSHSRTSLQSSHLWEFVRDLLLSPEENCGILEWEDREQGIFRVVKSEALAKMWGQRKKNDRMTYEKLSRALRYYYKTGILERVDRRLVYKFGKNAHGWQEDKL
# How it was run: as §1
# [17] = biological target: T12, ETV3 (Homo sapiens, UniProt P41162-2 1-143); conditions: protein: recombinant; tags: N-terminal GST; dsDNA, one strand shown
# T12 sequence: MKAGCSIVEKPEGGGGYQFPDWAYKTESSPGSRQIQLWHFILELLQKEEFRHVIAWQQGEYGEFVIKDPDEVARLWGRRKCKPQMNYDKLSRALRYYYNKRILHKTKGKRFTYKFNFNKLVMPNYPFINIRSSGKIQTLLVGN
# How it was run: as §1
# [18] = biological target: ETV6 (Homo sapiens, UniProt P41212 1-452); conditions: protein: recombinant; tags: N-terminal GST; dsDNA, one strand shown
# How it was run: as §1
# Sequence of ETV6 (P41212 whole entry): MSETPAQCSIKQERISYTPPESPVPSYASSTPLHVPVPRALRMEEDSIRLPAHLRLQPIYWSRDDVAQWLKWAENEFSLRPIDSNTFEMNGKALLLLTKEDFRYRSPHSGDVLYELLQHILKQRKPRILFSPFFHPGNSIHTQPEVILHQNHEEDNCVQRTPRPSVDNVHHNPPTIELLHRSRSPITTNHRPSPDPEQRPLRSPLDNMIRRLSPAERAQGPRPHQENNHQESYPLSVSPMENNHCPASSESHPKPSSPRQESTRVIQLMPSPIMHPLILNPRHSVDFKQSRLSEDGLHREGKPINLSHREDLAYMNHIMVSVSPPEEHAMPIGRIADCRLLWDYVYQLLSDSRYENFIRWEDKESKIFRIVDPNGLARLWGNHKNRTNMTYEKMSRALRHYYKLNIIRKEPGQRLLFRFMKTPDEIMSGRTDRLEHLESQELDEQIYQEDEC
# Sequence of CRX (O43186 whole entry): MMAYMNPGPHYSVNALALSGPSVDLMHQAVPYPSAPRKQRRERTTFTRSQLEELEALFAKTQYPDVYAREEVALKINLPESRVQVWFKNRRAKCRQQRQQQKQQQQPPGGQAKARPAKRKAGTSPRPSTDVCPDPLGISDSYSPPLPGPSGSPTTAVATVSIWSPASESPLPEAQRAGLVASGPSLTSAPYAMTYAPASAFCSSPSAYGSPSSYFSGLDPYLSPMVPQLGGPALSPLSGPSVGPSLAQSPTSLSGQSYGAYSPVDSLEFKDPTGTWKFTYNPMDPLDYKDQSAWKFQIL
# Sequence of ETV1 (P50549 whole entry): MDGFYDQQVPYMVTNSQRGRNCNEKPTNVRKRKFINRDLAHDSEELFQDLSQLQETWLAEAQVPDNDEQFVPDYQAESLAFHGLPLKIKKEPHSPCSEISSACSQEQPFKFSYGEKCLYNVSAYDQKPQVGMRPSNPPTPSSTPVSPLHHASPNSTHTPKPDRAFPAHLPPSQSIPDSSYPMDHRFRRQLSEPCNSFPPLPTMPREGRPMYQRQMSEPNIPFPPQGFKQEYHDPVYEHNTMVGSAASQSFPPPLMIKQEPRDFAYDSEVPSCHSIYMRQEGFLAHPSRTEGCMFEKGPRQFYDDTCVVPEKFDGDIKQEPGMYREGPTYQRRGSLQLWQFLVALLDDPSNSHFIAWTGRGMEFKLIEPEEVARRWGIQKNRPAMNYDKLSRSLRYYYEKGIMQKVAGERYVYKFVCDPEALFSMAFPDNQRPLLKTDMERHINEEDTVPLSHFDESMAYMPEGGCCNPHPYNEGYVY
# Sequence of ELF4 (Q99607 whole entry): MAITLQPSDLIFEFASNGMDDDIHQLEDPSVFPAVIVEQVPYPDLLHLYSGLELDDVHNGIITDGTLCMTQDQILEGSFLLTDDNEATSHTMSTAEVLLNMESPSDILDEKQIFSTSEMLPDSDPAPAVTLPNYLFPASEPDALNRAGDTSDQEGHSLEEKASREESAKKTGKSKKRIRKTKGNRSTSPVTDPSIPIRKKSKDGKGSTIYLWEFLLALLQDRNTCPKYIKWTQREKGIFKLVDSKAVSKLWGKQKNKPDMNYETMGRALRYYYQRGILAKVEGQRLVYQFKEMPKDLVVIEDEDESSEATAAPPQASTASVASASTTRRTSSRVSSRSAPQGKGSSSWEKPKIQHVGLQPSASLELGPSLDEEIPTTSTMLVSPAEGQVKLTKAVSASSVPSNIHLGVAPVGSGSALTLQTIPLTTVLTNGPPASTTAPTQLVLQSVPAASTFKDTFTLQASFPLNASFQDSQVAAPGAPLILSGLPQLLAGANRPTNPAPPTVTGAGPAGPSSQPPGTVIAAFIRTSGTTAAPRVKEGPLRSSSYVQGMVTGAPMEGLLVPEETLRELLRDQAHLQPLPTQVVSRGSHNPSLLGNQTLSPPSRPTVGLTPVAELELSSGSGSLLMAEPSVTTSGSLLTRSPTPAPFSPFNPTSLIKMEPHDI
# Sequence of HSF1 (Q00613 whole entry): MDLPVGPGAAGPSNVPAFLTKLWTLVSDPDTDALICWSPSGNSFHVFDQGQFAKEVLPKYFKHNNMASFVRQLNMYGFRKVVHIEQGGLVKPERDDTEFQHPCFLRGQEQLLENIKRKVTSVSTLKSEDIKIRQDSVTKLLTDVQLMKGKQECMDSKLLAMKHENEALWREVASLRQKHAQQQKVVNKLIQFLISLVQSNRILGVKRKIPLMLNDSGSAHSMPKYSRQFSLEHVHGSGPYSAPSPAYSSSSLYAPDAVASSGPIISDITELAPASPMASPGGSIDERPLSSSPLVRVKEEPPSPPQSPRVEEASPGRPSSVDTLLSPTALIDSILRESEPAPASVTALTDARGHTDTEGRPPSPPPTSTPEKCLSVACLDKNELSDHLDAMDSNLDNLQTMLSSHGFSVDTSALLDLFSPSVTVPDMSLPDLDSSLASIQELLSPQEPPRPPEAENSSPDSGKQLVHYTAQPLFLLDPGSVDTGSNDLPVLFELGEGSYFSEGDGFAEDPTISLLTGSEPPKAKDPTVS
# Sequence of ETV5 (P41161 whole entry): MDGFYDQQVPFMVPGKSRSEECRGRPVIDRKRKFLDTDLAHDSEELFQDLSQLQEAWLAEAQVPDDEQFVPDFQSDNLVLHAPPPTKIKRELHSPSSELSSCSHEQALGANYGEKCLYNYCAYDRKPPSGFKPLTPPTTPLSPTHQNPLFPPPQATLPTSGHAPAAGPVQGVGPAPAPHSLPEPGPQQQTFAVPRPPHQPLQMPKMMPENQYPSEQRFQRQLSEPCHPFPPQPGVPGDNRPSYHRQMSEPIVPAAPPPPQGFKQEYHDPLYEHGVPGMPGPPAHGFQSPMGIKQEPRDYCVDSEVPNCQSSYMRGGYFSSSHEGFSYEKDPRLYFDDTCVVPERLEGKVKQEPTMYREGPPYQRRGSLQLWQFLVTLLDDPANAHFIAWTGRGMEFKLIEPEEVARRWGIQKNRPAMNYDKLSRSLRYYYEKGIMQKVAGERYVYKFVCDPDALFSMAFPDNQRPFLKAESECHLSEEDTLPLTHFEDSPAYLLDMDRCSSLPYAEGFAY
sequence,measurement,setting,value
CTACGG,binding signal,[1],"1.28 fold enrichment (6-mer frequency, TF over GST control)"
same,binding signal,[2],"1.21 fold enrichment (6-mer frequency, TF over GST control)"
same,binding signal,[3],"1.03 fold enrichment (6-mer frequency, TF over GST control)"
same,binding signal,[4],"1.08 fold enrichment (6-mer frequency, TF over GST control)"
same,binding signal,[5],"1.22 fold enrichment (6-mer frequency, TF over GST control)"
same,binding signal,[6],"1.37 fold enrichment (6-mer frequency, TF over GST control)"
same,binding signal,[7],"1.29 fold enrichment (6-mer frequency, TF over GST control)"
same,binding signal,[8],"1.38 fold enrichment (6-mer frequency, TF over GST control)"
same,binding signal,[9],"1.08 fold enrichment (6-mer frequency, TF over GST control)"
same,binding signal,[10],"1.34 fold enrichment (6-mer frequency, TF over GST control)"
same,binding signal,[11],"1.37 fold enrichment (6-mer frequency, TF over GST control)"
same,binding signal,[12],"1.42 fold enrichment (6-mer frequency, TF over GST control)"
same,binding signal,[13],"1.16 fold enrichment (6-mer frequency, TF over GST control)"
same,binding signal,[14],"1.17 fold enrichment (6-mer frequency, TF over GST control)"
same,binding signal,[15],"1.28 fold enrichment (6-mer frequency, TF over GST control)"
same,binding signal,[16],"1.24 fold enrichment (6-mer frequency, TF over GST control)"
same,binding signal,[17],"1.29 fold enrichment (6-mer frequency, TF over GST control)"
same,binding signal,[18],"1.19 fold enrichment (6-mer frequency, TF over GST control)"
